Measurements taken from publication PMC5540273 (PLoS ONE, 2017).

How the values were obtained:
Conditions in all cases: concentration: 1 μM, replicates: in singlicate; n = 1
PRKCI = system: PRKCI
PRKCQ = system: PRKCQ
PRKD1 = system: PRKD1
PRKD2 = system: PRKD2
PRKD3 = system: PRKD3
PRKG1 = system: PRKG1
PRKG2 = system: PRKG2
PRKR = system: T1, PRKR
T1 construct: gene EIF2AK2

PRKX = system: PRKX
PRP4 = system: PRP4
PYK2 = system: T2, PYK2
T2 construct: gene PTK2B

QSK = system: QSK
RAF1 = system: RAF1
RET = system: RET
RIOK1 = system: RIOK1
RIOK2 = system: RIOK2
RIOK3 = system: RIOK3
RIPK1 = system: RIPK1
RIPK2 = system: RIPK2
RIPK4 = system: RIPK4
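Also: KINOMEscan kinase panel screen.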

Row | SMILES | %Inh (PRKCI) [%] | %Inh (PRKCQ) [%] | %Inh (PRKD1) [%] | %Inh (PRKD2) [%] | %Inh (PRKD3) [%] | %Inh (PRKG1) [%] | %Inh (PRKG2) [%] | %Inh (PRKR) [%] | %Inh (PRKX) [%] | %Inh (PRP4) [%] | %Inh (PYK2) [%] | %Inh (QSK) [%] | %Inh (RAF1) [%] | %Inh (RET) [%] | %Inh (RIOK1) [%] | %Inh (RIOK2) [%] | %Inh (RIOK3) [%] | %Inh (RIPK1) [%] | %Inh (RIPK2) [%] | %Inh (RIPK4) [%]
1 | Nc1nccc(-c2c(-c3ccc(F)cc3)ncn2C2CCN(CC(F)(F)F)CC2)n1 [SB-236560] | 14 | 12 | 0 | 0 | 0 | 0 | 27 | 0 | 0 | 7 | 5 | 0 | 0 | 12 | 32 | 0 | 19 | 0 | 51 | 72
2 | COc1ccc(Nc2ncc(C#N)c(Nc3ccccc3C(N)=O)n2)cc1N1CCN(C)CC1.Cl [GSK1558669] | 96.6 | 96.5 | 93.1 | 89 | 99 | 76 | 54 | 87 | 52 | 79 | 99.2 | 94.7 | 32 | 99.9 | 100 | 98.7 | 79 | 74 | 76 | 98.9
3 | CCCCCc1nc2c(N)ncnc2n1CCCCC [SKF-97255] | 8 | 0 | 0 | 0 | 0 | 0 | 0 | 0 | 0 | 3 | 21 | 7 | 11 | 0 | 0 | 0 | 0 | 0 | 22 | 7
4 | COc1cc2c(cc1OCCN1CCN(C)CC1)ncc1c3ccc(C#N)cc3[nH]c21 | 22 | 17 | 0 | 0 | 10 | 0 | 13 | 30 | 19 | 79 | 2 | 67 | 0 | 29 | 93.1 | 24 | 85 | 14 | 49 | 15
5 | N#Cc1c(N2CCOCC2)sc(-c2ccn[nH]2)c1-c1ccc(Cl)cc1 | 1 | 11 | 0 | 0 | 16 | 0 | 8 | 0 | 12 | 56 | 0 | 0 | 11 | 0 | 0 | 0 | 0 | 6 | 0 | 35
6 | Cc1cccc(-c2nc(Nc3ccc4ncsc4c3)c3ccccc3n2)n1 [GW867588] | 14 | 5 | 98.7 | 99.8 | 66 | 0 | 0 | 17 | 0 | 0 | 0 | 11 | 0 | 0 | 20 | 31 | 0 | 0 | 5 | 13
7 | Cc1cccc(Cn2ccn3c(=O)cc(N4CCOCC4)nc23)c1 [GSK2297542] | 14 | 28 | 13 | 7 | 24 | 0 | 9 | 0 | 23 | 1 | 12 | 11 | 7 | 13 | 26 | 29 | 10 | 26 | 11 | 7
8 | Cc1nnc(-c2ccc(C)c(-c3ccc(C(=O)Nc4ccc(NS(C)(=O)=O)cc4)cc3)c2)o1 [GW702865] | 13 | 0 | 0 | 0 | 17 | 7 | 10 | 8 | 0 | 56 | 0 | 0 | 2 | 45 | 22 | 0 | 27 | 36 | 14 | 0
9 | O=C(c1ccc(-c2cc(-c3c[nH]nc3-c3ccccn3)ccn2)cc1)N1CCOCC1 [GW812171] | 15 | 0 | 0 | 17 | 0 | 10 | 0 | 20 | 0 | 0 | 0 | 0 | 9 | 0 | 8 | 0 | 7 | 0 | 1 | 2
10 | COc1cc2ncn(-c3cc(OCc4sccc4Cl)c(C(N)=O)s3)c2cc1OC [GSK448459] | 10 | 0 | 0 | 0 | 0 | 14 | 13 | 0 | 0 | 26 | 0 | 7 | 12 | 26 | 91.8 | 13 | 61 | 0 | 3 | 15
